A short description of the assay: modulators of brain endothelial barrier permeability, primary screen, cell-based, FITC-avidin fluorescence, HTS (AID 1963498). Further: test concentration not given here. Conditions: actives lie on both sides.

Structures are written as SMILES. A number with no mark means an inactive call. The source made the active and inactive calls. No stated cut-off is given here; in the data, active means fold change permeability below about 0.7 or above about 1.3; inactive means in between.

As for `N[C@@H](Cc1cnc[nH]1)C(=O)O`, the fold change permeability was 0.9.
As for `O=C1NC(=O)c2c1c(-c1ccccc1)cc1[nH]c3ccc(O)cc3c21`, the fold change permeability was 0.7 (active).
As for `CCCCOc1cc(CC2CNC(=O)N2)ccc1OC` (configuration not stated), the figure is 0.8.
Consider `CC(C)(C)C(=O)Oc1ccc(S(=O)(=O)Nc2ccccc2C(=O)NCC(=O)O)cc1`, for which the fold change permeability is 0.7 (active).
As to `COc1cccc(OC)c1-c1cc(C(=O)NC2(C(=O)O)C3CC4CC(C3)CC2C4)nn1-c1ccc(C(=O)N(C)CCCN(C)C)cc1C(C)C` (configuration not stated), the fold change permeability is 0.9.
Under `CC(C)(C)c1ccc(/C=C/C(=O)Nc2ccc3c(c2)OCCO3)cc1` stands 2 (active); under `CCc1cccc(N(C)C(N)=Nc2cccc3ccccc23)c1`, 1.1; under `CNC1(C)C2CCC(C2)C1(C)C` (configuration not stated), 0.8.
In the case of `Nc1ncnc2c1ncn2[C@@H]1O[C@H](COP(=O)(O)OP(=O)(O)OP(=O)(O)OP(=O)(O)OC[C@@H]2O[C@H](n3cnc4c(N)ncnc43)C(O)[C@@H]2O)[C@H](O)C1O` (some centres not stated), the fold change permeability was 1.
As for `CCN(CC)CCOC(=O)C1(C2CCCCC2)CCCCC1`, the figure is 1.6 (active).
For `O=C(O)C1=CC(=C(c2ccc(O)c(C(=O)O)c2)c2ccc(O)c(C(=O)O)c2)C=CC1=O`, the fold change permeability was 0.9.
As to `CC(O)C(O)[C@H]1CNc2nc(N)[nH]c(=O)c2N1` (some centres not stated), the fold change permeability is 1.4 (active).

The record behind these values is PubChem BioAssay.
